Source: PubChem BioAssay (Tox21)
Inconclusive results are not listed. A call without a number means that no potency is given here. Calls of active or inactive are those of the source. Calls come from the whole dose curve; as a rule, active = well fitted inhibition curve with a large enough effect in the repeat runs; inconclusive = weak or mixed curves; inactive = no such curve, though single readings can be large or run the other way.

The compounds below were run against Aromatase (Homo sapiens) (UniProt P11511) (assay: qHTS assay to identify aromatase inhibitors (AID 743083; note: nearly all actives have a fitted effect of over 55% in size)). Details: MCF-7 aro ERE, testosterone-driven ERE luciferase, 24 h; series mostly up to 70.3 µM.
Chain of Aromatase (Homo sapiens) (P11511 whole entry, looked up): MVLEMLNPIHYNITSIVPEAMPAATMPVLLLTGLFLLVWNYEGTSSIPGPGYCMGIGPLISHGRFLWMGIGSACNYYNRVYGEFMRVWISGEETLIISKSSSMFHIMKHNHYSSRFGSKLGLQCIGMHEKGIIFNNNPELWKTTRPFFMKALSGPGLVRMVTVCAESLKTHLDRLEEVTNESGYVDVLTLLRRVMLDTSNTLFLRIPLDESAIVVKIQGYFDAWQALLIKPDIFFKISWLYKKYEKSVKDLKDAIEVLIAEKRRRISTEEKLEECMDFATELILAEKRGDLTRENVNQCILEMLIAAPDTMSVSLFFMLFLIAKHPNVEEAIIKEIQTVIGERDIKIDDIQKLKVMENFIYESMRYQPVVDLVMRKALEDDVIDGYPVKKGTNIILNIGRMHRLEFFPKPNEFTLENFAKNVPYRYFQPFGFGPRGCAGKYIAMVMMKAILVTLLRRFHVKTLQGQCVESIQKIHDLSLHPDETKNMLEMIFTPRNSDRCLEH
Potency is the fitted concentration of half-maximal effect.

Q: O=C1OC(CN2CCOCC2)CN1/N=C/c1ccc([N+](=O)[O-])o1 (stereo unspecified) was tested. Which Potency did it give?
A: The Potency was “inactive”.

Q: Which Potency does the source give for C=CC(=O)OCCOCCOC(=O)C=C here?
A: Its Potency is 13.7 µM (active).

Q: CC(COCCO)OCCO (stereo unspecified) was tested. Which Potency did it give?
A: Its Potency is “inactive”.

Q: How did the Potency turn out when Cc1cccc(C)c1NC(=O)CN(CC(=O)O)CC(=O)O was run?
A: The Potency was “inactive”.

Q: Which Potency does the source give for CN(Cc1ccc(C(C)(C)C)cc1)Cc1cccc2ccccc12 here?
A: Its Potency is “inactive”.

Q: CCCCC(CC)COC(=O)COc1ccc(Cl)cc1Cl (stereo unspecified) was tested. Which Potency did it give?
A: The Potency was “inactive”.

Q: For CNC(=O)CN(CCN(CCN(CC(=O)[O-])CC(=O)NC)CC(=O)[O-])CC(=O)[O-].O.[Gd+3], which Potency is on record?
A: Its Potency is “inactive”.

Q: For c1ccc(CNCCNCc2ccccc2)cc1, which Potency is on record?
A: Its Potency is “inactive”.

Q: Which Potency does the source give for OCc1cc(C(O)CNCCCCCCOCCCCc2ccccc2)ccc1O (stereo unspecified) here?
A: The Potency was 26.6 µM (active).

Q: C[C@@H]1C[C@H]2O[C@@]3(O[C@@H]2C(C)(C)O)[C@H](O)[C@@]2(C)[C@@H]4CC[C@H]5C(C)(C)[C@@H](O[C@@H]6OC[C@@H](O)[C@H](O)[C@H]6O)CC[C@@]56C[C@@]46CC[C@]2(C)[C@@H]13 was tested. Which Potency did it give?
A: The Potency was “inactive”.

Q: With COc1ccc(S(=O)(=O)N2C(=O)[C@@](c3ccccc3OC)(N3C[C@H](O)C[C@H]3C(=O)N(C)C)c3cc(Cl)ccc32)c(OC)c1 as the compound, how does the Potency read?
A: Its Potency is 61.1 µM (active).

Q: Which Potency does the source give for CC1=CC[C@H](C(C)C)C=C1 here?
A: The Potency was “inactive”.

Q: For CCCCCCCCCCCc1ccccc1, which Potency is on record?
A: The Potency was “inactive”.

Q: Which Potency does the source give for CC(C)CC(=O)C1C(=O)c2ccccc2C1=O here?
A: The Potency was “inactive”.

Q: Which Potency does the source give for N=c1ccn2c(n1)O[C@H]1[C@H](O)[C@@H](CO)O[C@H]12 here?
A: Its Potency is “inactive”.

Q: How did the Potency turn out when CCN(CC)CCOC(=O)C(c1ccccc1)C1CCCCC1 (stereo unspecified) was run?
A: Its Potency is “inactive”.

Q: For CCCCO, which Potency is on record?
A: The Potency was “inactive”.

Q: How did the Potency turn out when O=C(O)C(S)C(S)C(=O)O (stereo unspecified) was run?
A: Its Potency is “inactive”.

Q: How did the Potency turn out when COc1cc(Cl)ccc1Oc1ccc(Cl)cc1Cl was run?
A: Its Potency is “inactive”.

Q: How did the Potency turn out when COC(C)(C)CCO was run?
A: The Potency was “inactive”.

Q: C=C(C)C(=O)OCCO was tested. Which Potency did it give?
A: The Potency was “inactive”.

Q: CCCCCCCCCCCCCCCCOS(=O)(=O)O was tested. Which Potency did it give?
A: The Potency was “inactive”.

Q: With C/C=C/C=C/CO as the compound, how does the Potency read?
A: The Potency was “inactive”.

Q: CN1CCN(C(c2ccccc2)c2ccccc2)CC1 was tested. Which Potency did it give?
A: Its Potency is “inactive”.

Q: CCCOC(C(=O)OC1CCN(C)CC1)(c1ccccc1)c1ccccc1 was tested. Which Potency did it give?
A: Its Potency is “inactive”.

Q: Which Potency does the source give for NCC(=O)O here?
A: Its Potency is “inactive”.

Q: Which Potency does the source give for CCCCc1nc2cccnc2n1Cc1ccc(-c2ccccc2-c2nnn[nH]2)cc1 here?
A: Its Potency is “inactive”.

Q: C=CC(=O)OCCOc1ccccc1 was tested. Which Potency did it give?
A: The Potency was “inactive”.

Q: Which Potency does the source give for O=C(OCCCCCCOC(=O)c1ccccc1)c1ccccc1 here?
A: Its Potency is “inactive”.

Q: With Nc1ncn([C@H]2C[C@H](O)[C@@H](CO)O2)c(=O)n1 as the compound, how does the Potency read?
A: Its Potency is “inactive”.

Q: How did the Potency turn out when O=[N+]([O-])c1cccc(S(=O)(=O)O)c1 was run?
A: Its Potency is “inactive”.
